RmlCD inh 1536 = blocks M. tuberculosis RmlC and RmlD coupled enzymes. P9WH09+P9WH11. RmlC+RmlD coupled enzyme assay, percent inhibition; primary screen in compound mixtures. inhibition, % at 3.6 µM. actives 0.03% (n = 160,000). AID 1533; in the data active means inhibition mostly above about 34%, no sharp cut-off
Target sequence (P9WH09 whole entry, looked up): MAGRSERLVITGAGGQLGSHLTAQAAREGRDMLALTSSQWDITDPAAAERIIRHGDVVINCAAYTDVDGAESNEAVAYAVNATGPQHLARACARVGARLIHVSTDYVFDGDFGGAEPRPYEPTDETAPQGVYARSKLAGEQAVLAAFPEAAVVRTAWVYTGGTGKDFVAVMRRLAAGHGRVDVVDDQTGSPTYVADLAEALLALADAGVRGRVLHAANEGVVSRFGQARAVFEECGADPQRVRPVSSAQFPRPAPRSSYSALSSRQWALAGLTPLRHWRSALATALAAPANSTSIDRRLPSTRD
Target sequence (P9WH11 whole entry, looked up): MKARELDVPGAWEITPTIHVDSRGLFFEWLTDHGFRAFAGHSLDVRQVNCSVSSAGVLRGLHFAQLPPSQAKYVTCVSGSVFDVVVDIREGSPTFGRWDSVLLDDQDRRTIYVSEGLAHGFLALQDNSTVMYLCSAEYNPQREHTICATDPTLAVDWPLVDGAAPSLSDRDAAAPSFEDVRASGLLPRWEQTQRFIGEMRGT
VHR inh abs = inhibitors of human VHR1 phosphatase (DUSP3); P51452; recombinant VHR phosphatase, pNPP absorbance; inhibition, % at 13.3 µM; actives 0.52% (n = 290,000); in the data active means inhibition above about 50%
Starred values were filed as active, the others as inactive. An excerpt weighted towards active compounds, which were near 0.54% of everything screened.

For O=C(NCCCN1CCCCC1)C1CCC(CNS(=O)(=O)c2cccc3nsnc23)CC1 (stereo not drawn) the results were VHR inh abs -9.1.
Screening Cc1cc(C)cc(OCC(=O)N/N=C/c2ccc([N+](=O)[O-])o2)c1 returned RmlCD inh 1536 -17.7 and VHR inh abs 19.9.
For O=C(CN1CCN(Cc2ccc(Cl)cc2)CC1)N/N=C/C=C/c1ccccc1[N+](=O)[O-] the results were RmlCD inh 1536 49.3 and VHR inh abs 4.2.
Screening Cc1cc(C)c(S(=O)(=O)N2CCN(S(=O)(=O)N3CCOCC3)CC2)c(C)c1 returned VHR inh abs 15.8.
Screening CC1=C([N+](=O)[O-])C(c2ccc(Cl)cc2)NC(=O)N1 (stereo not drawn) returned VHR inh abs 58.7*.
`Cc1ccc(-n2nnc3c(=O)n(Cc4cc(C)ccc4C)cnc32)cc1` gave VHR inh abs 51.6*.
`O=C(NCc1ccccc1F)C1CCCN1S(=O)(=O)c1ccc(F)cc1` (stereo not drawn) gave VHR inh abs 58.7*.
For C/C(CC(=O)NCc1ccccc1)=N\NC(=O)c1cnccn1 the results were RmlCD inh 1536 4.1 and VHR inh abs 47.6.
`CN(C)c1nc2sc3c(c2c(=O)n1C)CC(C)(C)OC3` gave VHR inh abs 59.6*.
CCn1cc(C(=O)NCCCOC)c(=O)c2cc(S(=O)(=O)N(C)C3CCCCC3)ccc21 was read as RmlCD inh 1536 8.6 and VHR inh abs 7.8.
CCOCc1nnc(NC(=O)c2cc(OC)c(OC)cc2[N+](=O)[O-])s1 was read as RmlCD inh 1536 -4.6 and VHR inh abs 6.4.
`Cc1ccc(NC(=O)CCOc2ccccc2C)cc1F` gave VHR inh abs 7.3.
For Cc1ccccc1P(=O)(CO)c1ccccc1C the results were VHR inh abs 15.3.
CCS(=O)(=O)NCCc1cc2c(OC)ccc(OC)c2[nH]c1=O was read as RmlCD inh 1536 -4.8 and VHR inh abs 52.9*.
For CCCC(C(=O)NC(C)(C)C)N(CC1CCCO1)C(=O)CNS(=O)(=O)c1ccc(F)cc1 (stereo not drawn) the results were VHR inh abs 18.5.
O=C(O)C(Cc1ccccc1)N1C(=O)/C(=C/C=C/c2ccco2)SC1=S (stereo not drawn) was read as RmlCD inh 1536 26.1 and VHR inh abs 113.1.
Screening CCc1ccc2c(CN(C)Cc3ccc(OC(F)F)c(OC)c3)cc(=O)oc2c1 returned VHR inh abs 7.4.
For COc1cc(-c2cc(C(=O)O)c3cc4c(cc3n2)OCCO4)cc(OC)c1OC the results were RmlCD inh 1536 -9.7 and VHR inh abs 39.7.
For O=c1[nH]c2ccccc2[n+]([O-])c1-c1ccccc1 the results were RmlCD inh 1536 0.3 and VHR inh abs 21.7.
For COc1cccc(NCc2ccc([N+](=O)[O-])s2)c1 the results were RmlCD inh 1536 3.3 and VHR inh abs 2.1.
CCOc1ccc(NC(=O)NNC(=O)C(C)Oc2ccccc2OC)cc1 (stereo not drawn) was read as VHR inh abs 24.0.
`S=c1[nH]nc(-c2ccc3ccccc3n2)n1-c1cc(Cl)cc(Cl)c1` gave RmlCD inh 1536 4.4 and VHR inh abs 55.4*.
For C=CCn1c(CCNC(=O)c2ccccc2F)nnc1SCc1nc2ccccc2c(=O)[nH]1 the results were RmlCD inh 1536 -8.3 and VHR inh abs 26.3.
`COc1ccccc1N(CC(=O)N1CCCCCC1)S(=O)(=O)c1ccc(C)cc1` gave VHR inh abs 50.4*.
For C/C(CC(=O)NCc1ccco1)=N\NC(=O)c1ccc([N+](=O)[O-])cc1Cl the results were VHR inh abs -6.8.
`CCOCCn1c(=O)c2c(nc3n2CCCN3CCc2ccccc2)n(C)c1=O` gave VHR inh abs -3.0.
For CN(C(=O)c1ccccc1Cl)c1ccccc1C(=O)NCc1ccccc1 the results were VHR inh abs 52.9*.
O=C(COC(=O)c1ccccc1Nc1ccc(SC(F)F)cc1)NCc1ccco1 was read as RmlCD inh 1536 2.9 and VHR inh abs 7.3.
Screening NNc1nc(-c2ccccc2)cc(-c2ccc(Br)cc2)n1 returned VHR inh abs 1.0.
Cc1cc(-c2nnc(SCC(=O)Nc3ccc(Br)cc3F)n2N)n[nH]1 was read as VHR inh abs -9.3.
Brc1ccc(-n2cnc(-c3ccccc3)c2)cc1 was read as VHR inh abs 57.3*.
O=C(COC(=O)[C@H](Cc1c[nH]c2ccccc12)NC(=O)c1ccc(Cl)cc1)Nc1ccc2c(c1)OCO2 was read as RmlCD inh 1536 8.1 and VHR inh abs -0.2.
Screening O=C(Cn1nc(-c2ccccc2)ccc1=O)NCC1COCCO1 (stereo not drawn) returned RmlCD inh 1536 inconclusive and VHR inh abs 26.8.
`COc1cc(C(=O)N2CCCN(C)CC2)cc(OC)c1C` gave VHR inh abs 56.9*.
Screening O=C(NCc1ccc(Cl)cc1)c1ccc2nc[nH]c2c1 returned RmlCD inh 1536 9.1 and VHR inh abs -3.6.
Cc1cccc(N2CCCC2=Nc2ccc(Br)cc2C#N)c1 was read as RmlCD inh 1536 10.9 and VHR inh abs 24.5.
CC(SCC(=O)Nc1ccc(S(=O)(=O)N2CCCCC2)cc1)C(=O)O (stereo not drawn) was read as RmlCD inh 1536 32.2 and VHR inh abs 23.2.
For O=c1/c(=C/c2ccc(O)c([N+](=O)[O-])c2)sc2nc3ccccc3n12 the results were RmlCD inh 1536 -7.2 and VHR inh abs 75.4*.
For COc1ccc(NC(=S)N(CCN2CCOCC2)Cc2cc3cc4c(cc3[nH]c2=O)OCCO4)cc1 the results were RmlCD inh 1536 4.2 and VHR inh abs 29.7.
`CC(=O)Nc1sc(N/N=C/c2ccc(C)cc2)nc1-c1ccc(C)cc1` gave RmlCD inh 1536 -5.8 and VHR inh abs 9.0.
`CCOC(=O)N1CCC(NC(=O)c2cccn3c(=O)c4cc(Br)ccc4nc23)CC1` gave RmlCD inh 1536 -10.2 and VHR inh abs 83.6*.
Screening COc1cc(OC)c(NC(=O)CCNS(=O)(=O)c2ccc3c(c2)CC(C)N3C(C)=O)cc1Cl (stereo not drawn) returned VHR inh abs 24.6.
CCC(C)[C@H](NC(=O)N1CC(=O)Nc2ccccc21)C(=O)Nc1nccs1 (stereo partly drawn) was read as VHR inh abs 52.5*.
COc1cccc(OCc2cc(C(=O)N(C)Cc3nc4ccccc4[nH]3)no2)c1 was read as VHR inh abs 51.3*.
`CC(=O)Nc1sc(N/N=C/c2ccc(N(C)C)cc2)nc1-c1ccc(C)cc1` gave RmlCD inh 1536 63.6* and VHR inh abs -4.3.
`CC(=O)c1c(C)n(CCc2ccc(Cl)cc2)c2ccc(O)cc12` gave VHR inh abs 38.1.
For CCCN1CCN(C(=O)c2ccc(CS(=O)c3ccc(Cl)cc3)o2)CC1 (stereo not drawn) the results were VHR inh abs 56.7*.
